Columns and labels:
[1] = target: MAP/microtubule affinity-regulating kinase 3 (Homo sapiens) (UniProt P27448); conditions: at 1 µM;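 also: reported values are averaged percent inhibition of MARK3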
[2] = target: T1, MAP/microtubule affinity-regulating kinase 4 (Homo sapiens) (UniProt Q96L34); conditions: at 0.1 µM
T1 sequence (whole entry): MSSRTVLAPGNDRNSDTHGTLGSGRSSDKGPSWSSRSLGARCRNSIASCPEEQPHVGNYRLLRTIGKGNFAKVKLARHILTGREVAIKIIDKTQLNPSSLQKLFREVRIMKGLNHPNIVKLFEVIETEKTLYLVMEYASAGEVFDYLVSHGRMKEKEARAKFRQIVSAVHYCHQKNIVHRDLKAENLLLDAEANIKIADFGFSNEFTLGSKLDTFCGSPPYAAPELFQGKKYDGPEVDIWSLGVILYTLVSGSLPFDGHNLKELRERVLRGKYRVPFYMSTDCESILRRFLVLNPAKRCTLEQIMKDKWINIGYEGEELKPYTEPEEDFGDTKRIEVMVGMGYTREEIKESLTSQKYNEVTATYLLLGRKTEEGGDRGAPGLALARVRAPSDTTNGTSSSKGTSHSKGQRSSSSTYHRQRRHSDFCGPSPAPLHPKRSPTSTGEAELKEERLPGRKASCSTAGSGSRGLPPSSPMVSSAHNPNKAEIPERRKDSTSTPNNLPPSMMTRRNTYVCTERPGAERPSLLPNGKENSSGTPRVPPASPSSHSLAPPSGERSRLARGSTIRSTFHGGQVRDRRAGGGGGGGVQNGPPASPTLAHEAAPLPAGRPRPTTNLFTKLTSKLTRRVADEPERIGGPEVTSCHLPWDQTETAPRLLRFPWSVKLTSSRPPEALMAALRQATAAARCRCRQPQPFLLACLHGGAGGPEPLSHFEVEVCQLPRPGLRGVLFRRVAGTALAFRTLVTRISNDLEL

[3] = target: T1, MAP/microtubule affinity-regulating kinase 4 (Homo sapiens); conditions: at 1 µM
[4] = target: Maternal embryonic leucine zipper kinase (Homo sapiens) (UniProt Q14680); conditions: at 0.1 µM
[5] = target: Maternal embryonic leucine zipper kinase (Homo sapiens) (UniProt Q14680); conditions: at 1 µM
[6] = target: MAP kinase-interacting serine/threonine-protein kinase 1 (Homo sapiens) (UniProt Q9BUB5); conditions: at 0.1 µM
[7] = target: MAP kinase-interacting serine/threonine-protein kinase 1 (Homo sapiens) (UniProt Q9BUB5); conditions: at 1 µM
[8] = target: MAP kinase-interacting serine/threonine-protein kinase 2 (Homo sapiens) (UniProt Q9HBH9); conditions: at 0.1 µM
[9] = target: MAP kinase-interacting serine/threonine-protein kinase 2 (Homo sapiens) (UniProt Q9HBH9); conditions: at 1 µM
[10] = target: Serine/threonine-protein kinase MARK2 (Homo sapiens) (UniProt Q7KZI7); conditions: at 0.1 µM;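 also: mean percent inhibition of PAR-1Balpha kinase activity, reported from the GSK PKIS screen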
Chain of Serine/threonine-protein kinase MARK2 (Homo sapiens) (Q7KZI7 whole entry): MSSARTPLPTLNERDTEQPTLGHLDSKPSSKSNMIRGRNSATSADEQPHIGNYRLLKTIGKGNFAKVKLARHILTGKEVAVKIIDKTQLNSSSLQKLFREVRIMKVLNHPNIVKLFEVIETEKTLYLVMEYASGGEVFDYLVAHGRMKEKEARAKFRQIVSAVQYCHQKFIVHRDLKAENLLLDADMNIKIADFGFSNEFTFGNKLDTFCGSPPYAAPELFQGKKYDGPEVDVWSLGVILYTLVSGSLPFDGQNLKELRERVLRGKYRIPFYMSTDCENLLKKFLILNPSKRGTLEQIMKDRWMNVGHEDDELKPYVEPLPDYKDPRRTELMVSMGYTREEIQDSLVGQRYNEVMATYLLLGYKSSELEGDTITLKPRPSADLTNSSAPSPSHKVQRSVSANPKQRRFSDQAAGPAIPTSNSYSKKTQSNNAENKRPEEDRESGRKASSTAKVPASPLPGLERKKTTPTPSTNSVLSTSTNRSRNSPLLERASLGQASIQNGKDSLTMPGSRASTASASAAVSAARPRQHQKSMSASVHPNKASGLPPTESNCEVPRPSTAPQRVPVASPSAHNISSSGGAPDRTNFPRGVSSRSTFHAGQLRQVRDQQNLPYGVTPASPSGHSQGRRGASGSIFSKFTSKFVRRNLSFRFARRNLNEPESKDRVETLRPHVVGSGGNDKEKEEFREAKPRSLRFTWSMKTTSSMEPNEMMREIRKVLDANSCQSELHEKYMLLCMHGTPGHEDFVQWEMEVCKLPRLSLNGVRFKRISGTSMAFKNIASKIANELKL

Chain of MAP kinase-interacting serine/threonine-protein kinase 2 (Homo sapiens) (Q9HBH9 whole entry, looked up): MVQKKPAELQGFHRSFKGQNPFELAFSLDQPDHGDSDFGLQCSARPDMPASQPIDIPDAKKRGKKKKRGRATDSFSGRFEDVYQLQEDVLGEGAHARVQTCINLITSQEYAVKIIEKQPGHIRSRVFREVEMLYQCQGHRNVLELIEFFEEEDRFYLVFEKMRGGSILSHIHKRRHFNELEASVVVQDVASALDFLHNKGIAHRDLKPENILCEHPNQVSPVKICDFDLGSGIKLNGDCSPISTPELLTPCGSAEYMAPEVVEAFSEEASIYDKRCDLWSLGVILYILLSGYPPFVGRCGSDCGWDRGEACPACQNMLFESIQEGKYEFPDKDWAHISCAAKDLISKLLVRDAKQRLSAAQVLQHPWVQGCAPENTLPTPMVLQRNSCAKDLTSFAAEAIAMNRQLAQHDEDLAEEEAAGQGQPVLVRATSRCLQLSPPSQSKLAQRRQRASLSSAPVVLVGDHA
Chain of MAP/microtubule affinity-regulating kinase 3 (Homo sapiens) (P27448 whole entry, looked up): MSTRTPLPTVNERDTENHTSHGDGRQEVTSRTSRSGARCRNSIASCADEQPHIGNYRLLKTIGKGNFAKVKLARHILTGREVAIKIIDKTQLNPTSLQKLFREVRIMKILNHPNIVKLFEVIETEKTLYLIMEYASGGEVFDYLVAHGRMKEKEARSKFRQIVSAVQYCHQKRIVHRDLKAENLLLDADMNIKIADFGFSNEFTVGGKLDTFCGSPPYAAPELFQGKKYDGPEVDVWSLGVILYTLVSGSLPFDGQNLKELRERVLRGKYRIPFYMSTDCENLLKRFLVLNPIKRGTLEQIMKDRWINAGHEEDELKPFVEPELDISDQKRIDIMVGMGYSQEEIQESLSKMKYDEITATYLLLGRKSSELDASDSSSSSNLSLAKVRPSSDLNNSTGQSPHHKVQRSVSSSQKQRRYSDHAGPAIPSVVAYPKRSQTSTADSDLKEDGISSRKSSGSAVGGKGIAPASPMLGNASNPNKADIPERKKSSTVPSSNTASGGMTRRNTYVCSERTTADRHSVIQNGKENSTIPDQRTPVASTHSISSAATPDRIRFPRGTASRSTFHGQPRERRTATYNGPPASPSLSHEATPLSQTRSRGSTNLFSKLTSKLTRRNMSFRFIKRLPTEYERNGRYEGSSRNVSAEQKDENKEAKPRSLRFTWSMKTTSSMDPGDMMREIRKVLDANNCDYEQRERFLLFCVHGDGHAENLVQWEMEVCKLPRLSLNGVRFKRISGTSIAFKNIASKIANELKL
Chain of MAP kinase-interacting serine/threonine-protein kinase 1 (Homo sapiens) (Q9BUB5 whole entry, looked up): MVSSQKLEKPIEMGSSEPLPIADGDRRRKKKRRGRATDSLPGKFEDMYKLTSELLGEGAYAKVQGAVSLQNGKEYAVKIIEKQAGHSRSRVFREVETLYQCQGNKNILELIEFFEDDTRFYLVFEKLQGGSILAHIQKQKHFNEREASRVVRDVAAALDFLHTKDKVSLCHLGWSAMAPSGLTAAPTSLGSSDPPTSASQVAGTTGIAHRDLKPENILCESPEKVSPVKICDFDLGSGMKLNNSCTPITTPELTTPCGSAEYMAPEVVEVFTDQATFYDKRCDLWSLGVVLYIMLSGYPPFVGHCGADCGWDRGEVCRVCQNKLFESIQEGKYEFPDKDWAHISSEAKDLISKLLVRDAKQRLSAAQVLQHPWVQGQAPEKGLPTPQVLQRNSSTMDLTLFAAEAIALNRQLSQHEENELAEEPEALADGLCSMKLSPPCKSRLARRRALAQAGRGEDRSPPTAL
Chain of Maternal embryonic leucine zipper kinase (Homo sapiens) (Q14680 whole entry, looked up): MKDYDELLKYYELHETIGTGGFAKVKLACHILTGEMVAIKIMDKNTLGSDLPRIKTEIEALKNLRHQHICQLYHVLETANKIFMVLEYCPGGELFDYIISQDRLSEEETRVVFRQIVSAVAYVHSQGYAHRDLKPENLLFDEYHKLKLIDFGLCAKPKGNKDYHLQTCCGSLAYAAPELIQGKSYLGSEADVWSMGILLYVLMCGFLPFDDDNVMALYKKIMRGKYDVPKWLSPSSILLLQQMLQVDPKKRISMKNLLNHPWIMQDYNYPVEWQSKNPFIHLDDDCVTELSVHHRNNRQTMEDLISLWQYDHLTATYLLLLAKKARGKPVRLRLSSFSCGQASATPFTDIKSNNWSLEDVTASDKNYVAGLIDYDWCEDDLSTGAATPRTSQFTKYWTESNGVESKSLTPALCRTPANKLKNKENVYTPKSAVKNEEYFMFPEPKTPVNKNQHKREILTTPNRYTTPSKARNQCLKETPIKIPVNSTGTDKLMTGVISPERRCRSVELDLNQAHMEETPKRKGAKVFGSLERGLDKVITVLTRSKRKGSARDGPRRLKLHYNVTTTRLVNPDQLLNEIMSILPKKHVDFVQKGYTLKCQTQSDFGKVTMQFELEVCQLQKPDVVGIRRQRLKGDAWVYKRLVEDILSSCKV

SMILES	inhibition [1]	inhibition [2]	inhibition [3]	inhibition [4]	inhibition [5]	inhibition [6]	inhibition [7]	inhibition [8]	inhibition [9]	inhibition [10]
O=C(Nc1n[nH]c2cc(-c3cc(F)ccc3F)ccc12)C1CC1	-0.14%	2.5%	5.44%	2.11%	5.13%	3.39%	12.6%	1.25%	2.16%	-1.51%
O=C1Nc2ccccc2/C1=C/Nc1ccc(-n2cncn2)cc1	36.4%	3.35%	17.9%	6.89%	25.8%	7.6%	14.8%	2.4%	8.07%	1.47%
O=C(Nc1n[nH]c2nc(-c3ccco3)ccc12)C1CC1	1.53%	0.31%	0.56%	2.23%	2.05%	1.89%	9.62%	0.06%	4.01%	0.19%
NC(=O)c1ccc(Oc2nccc(-c3c(-c4ccc(F)cc4)ncn3C3CCNCC3)n2)cc1	6.64%	1.51%	2.24%	7.28%	11.6%	3.92%	4.27%	3.56%	4.79%	2.73%
CN(C)CCOc1ccc(-c2cc(-c3ccc4c(c3)CCC4=NO)c(-c3ccncc3)o2)cc1	-0.6%	-0.26%	0.68%	-1.71%	-1.71%	1.14%	5.12%	0.16%	2.71%	-1.72%
C#Cc1cccc(Nc2ncnc3ccc(OCCCCNCCS(C)(=O)=O)cc23)c1	6.08%	2.28%	3.56%	3.6%	8.09%	9.11%	46.7%	4.73%	31.8%	1.67%
Fc1ccc(-c2nc3n(c2-c2ccncc2)CCS3)cc1	-0.12%	2.4%	3.63%	4.86%	6.72%	1.57%	4.14%	-2.37%	0.35%	0.46%
CCc1nccc2c1nc(-c1nonc1N)n2CC	-0.48%	0.74%	0.5%	-0.92%	0.69%	-0.04%	2.83%	-0.46%	4.5%	0.35%
Fc1ccc(-c2ncn(CCCN3CCOCC3)c2-c2ccncc2)cc1	22%	0.52%	0.72%	-0.32%	-0.03%	-0.96%	0.15%	-1.39%	-0.24%	-1.95%
COc1cccc(/C=N/Nc2ncnc3c2cnn3-c2cccc(OC)c2)c1	0.87%	0.94%	0.58%	3.83%	9.57%	2.02%	4.36%	-0.25%	2.4%	-5.9%
COc1cc2ncn(-c3cc(OCCc4ccccc4)c(C(N)=O)s3)c2cc1OC	1.74%	0.87%	0.86%	3.07%	1.31%	2%	6.3%	0.86%	12.8%	1%
O=C1NC(=O)C(c2cccc(Cl)c2)=C1Nc1ccc(Cl)c(C(=O)O)c1	8%	0.26%	1.44%	-0.69%	3.67%	3.32%	5.32%	2.61%	4%	-2.87%
COC(=O)Nc1nc2ccc(Sc3ccc(NC(=O)Nc4cc(C(F)(F)F)ccc4F)cc3)cc2[nH]1	1.81%	-1.27%	-0.2%	-2.18%	-2.88%	-0.03%	4.58%	0.6%	1.48%	0.92%
CN1CCN(CCCNc2nc3ccc(Oc4ccc(NC(=O)Nc5cc(C(F)(F)F)ccc5F)cc4)cc3[nH]2)CC1	0.11%	1.5%	2.34%	0.4%	-0.26%	2.77%	15.5%	0.67%	9.51%	-0.44%
NC(=O)Cc1ccccc1Oc1nccc(-c2c(-c3ccc(F)cc3)ncn2C2CCNCC2)n1	5.15%	1.54%	1.97%	1.5%	5.18%	1.93%	1.72%	0.62%	0.77%	1.48%
NS(=O)(=O)c1ccc(N/N=C2\C(=O)Nc3ccc(-c4cnco4)cc32)cc1	17.4%	4.35%	26.1%	5.8%	32.9%	1.41%	7.87%	2.14%	8.88%	1.73%
CS(=O)(=O)CCNCc1cc(-c2cc3c(Nc4ccc(OCc5cccc(F)c5)c(Cl)c4)ncnc3s2)cs1	3.64%	1.63%	1.6%	5.46%	10.5%	2.78%	7.91%	1.16%	7.96%	-0.51%

SMILES	inhibition [1]	inhibition [2]	inhibition [3]	inhibition [4]	inhibition [5]	inhibition [6]	inhibition [7]	inhibition [8]	inhibition [9]	inhibition [10]
NCc1ccc(-n2c(-c3nonc3N)nc3cnccc32)cc1	22.6%	4.49%	13.3%	33.9%	88.2%	4.41%	13.6%	1.06%	10.1%	4.09%
COc1cc2ncn(-c3cc(OCc4cccs4)c(C(N)=O)s3)c2cc1OC	20.3%	2.12%	9.4%	2.35%	4.91%	3.56%	14.7%	3.17%	13%	1.68%
Cc1nnc(-c2ccc(C)c(-c3ccc(C(=O)NCc4ccc(Cl)cc4)cc3)c2)o1	-1.1%	2.02%	1.96%	4.87%	5.52%	2.03%	6.45%	0.86%	1.57%	1.6%
CCc1ccc(Oc2nccc(-c3c(-c4ccc(F)cc4)ncn3C3CCNCC3)n2)cc1	7.86%	2.89%	4.67%	6.32%	5.64%	2.17%	4.48%	3.36%	3.52%	1.93%
COc1cc(Nc2ncc(-c3ccccc3)o2)cc(OC)c1OC	22.1%	2.46%	13.4%	-0.49%	5.74%	4.6%	30.4%	1.26%	24.2%	2.94%
FC(F)(F)c1cccc(Nc2nccc(-c3cnn4nc(-c5ccccc5)ccc34)n2)c1	1.86%	1.13%	1.01%	4.89%	32.3%	2.28%	2.48%	0.22%	4.37%	-0.36%
O=C1Nc2ccc(I)cc2C1=Cc1cc(Br)c(O)c(Br)c1	2.16%	1.14%	2.32%	2.86%	13.8%	2.2%	7.73%	2.51%	17.6%	-0.39%
Cc1ccc(C(=O)NC(C)C)cc1-c1ccc(C(=O)NCC2CC2)cc1	-0.42%	1.15%	0.5%	-2.85%	-2.99%	-1.07%	-0.97%	-0.04%	1.12%	0.38%
COc1ccc(-c2ccc3c(NC(=O)C4CC4)n[nH]c3n2)cc1	2.41%	0%	-0.43%	-1.74%	-0.77%	3.03%	21.5%	1.32%	5.48%	0.67%
CN(C)c1ccc2c(c1)/C(=C/Nc1ccc(S(N)(=O)=O)cc1)C(=O)N2	32.7%	6.9%	32.5%	3.82%	20.4%	1.64%	9.3%	1.66%	3.67%	3.86%
NC(=O)c1cc(-c2ccc(F)cc2)cc(-c2ccncc2)c1N	-2.7%	1.2%	2.29%	2.86%	4.94%	3.36%	12.1%	1.44%	3.34%	0.15%
CN(c1ccc(NC(=O)Nc2c(Cl)cccc2Cl)cc1)c1ccnc(Nc2cccc(CS(C)(=O)=O)c2)n1	13.3%	2.82%	12.8%	3.73%	3.32%	10.2%	27.9%	20.4%	45.6%	-0.82%
O=C(NCC1CC1)c1ccc(-c2cccc(C(=O)NC3CC3)c2)cc1	6.77%	0.89%	0.47%	1.66%	0.83%	1.09%	0.19%	-1.06%	0.04%	0.08%
CN(C)CCCNc1nccc(-c2c(-c3ccc(F)cc3)nn3cc(C(F)(F)F)ccc23)n1	3%	1.09%	2.72%	1.14%	2.95%	1.94%	8.83%	0.89%	6.51%	-0.22%
COc1cc(C)c(N(C)C(=O)CN(C)C)cc1Nc1nc(Nc2cccc(F)c2C(N)=O)c2cc[nH]c2n1	4.11%	1.12%	1.75%	-1.34%	5.45%	-0.51%	1.72%	-1.19%	-0.74%	0.4%
COc1cc(N2CCN(C(C)C)CC2)ccc1Nc1nc(Nc2ccc(F)cc2C(=O)NC[C@@H](O)CO)c2cc[nH]c2n1	19.6%	1.95%	2.9%	3.61%	19.9%	3.33%	8.52%	1.03%	5.28%	1.97%
CS(=O)(=O)CCNCc1ccc(-c2ccc3ncnc(Nc4ccc(OCc5ccccc5)c(Br)c4)c3c2)o1	-0.13%	2.98%	2.37%	5.3%	5.37%	2.72%	6.16%	2.36%	7.73%	0.23%

Reference: ChEMBL document CHEMBL1961873, “Compounds: GSK PKIS; Assays: Nanosyn kinase panel” (2012)
